We go through 27 molecules from PubChem BioAssay (NCATS).

Experiment [1] in a line: Counterscreen for APE1 Inhibitors: Fluorescent Dye Displacement Validation Assay (AID 1707). Further: potency means the concentration at half of the fitted maximal effect. As to conditions: fluorescent dye displacement from DNA; series mostly up to 57.1 µM. The method, boiled down:
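Thiazole Orange (250 nM) bound to 50 nM TAMRA-labelled dsDNA with tetrahydrofuran abasic site; displacement by DNA-binding compounds lowers fluorescence. Buffer 50 mM Tris-HCl pH 7.5, 50 mM NaCl, 2 mM MgCl2, 0.01% Tween-20; endpoint read at 480/540 nm.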

Experiment [2] addresses Endonuclease 4 (Escherichia coli (strain K12)) (UniProt P0A6C1). The experiment in a line: Counterscreen for APE1 Inhibitors: qHTS Validation Assay for Inhibitors of Endonuclease IV (AID 1708). As to conditions: E. coli endonuclease IV, DNA cleavage fluorescence; series mostly up to 57.1 µM. The method, boiled down:
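2 nM enzyme was preincubated with compounds for 15 min at room temperature in 50 mM Tris-HCl pH 7.5, 50 mM NaCl, 2 mM MgCl2, 1 mM DTT, 0.01% Tween-20. 50 nM THF-abasic TAMRA/BHQ-2 duplex substrate started the reaction.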
(In general: The purpose of a counterscreen is to sort out artefacts and off-target activity.)

Experiment [3] is described as follows: qHTS for differential inhibitors of proliferation of Plasmodium falciparum line 7G8 (AID 1815).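 Further: parasite growth measured after three days of incubation.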 Further: potency means the concentration at half of the fitted maximal effect. The following applies: Plasmodium falciparum 7G8 proliferation inhibition; series mostly up to 28.7 µM.
Experiment [4] in a line: qHTS for differential inhibitors of proliferation of Plasmodium falciparum line GB4 (AID 1816).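 Further: parasite growth measured after 72 h incubation.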 Further: potency means the concentration at half of the fitted maximal effect. As to conditions: Potency: Plasmodium falciparum GB4 proliferation inhibition; series mostly up to 28.7 µM. Background: qHTS replaces the single test concentration by a dilution series.
Experiment [5] can be described thus: qHTS for differential inhibitors of proliferation of Plasmodium falciparum line 3D7 (AID 1876). Further: potency means the concentration at half of the fitted maximal effect. As to conditions: P. falciparum 3D7 proliferation inhibition; series mostly up to 28.7 µM.
Experiment [6] is described as follows: qHTS for differential inhibitors of proliferation of Plasmodium falciparum line D10 (AID 1877).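 Further: parasites grown with compound for 72 h before DNA staining.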 Further: potency means the concentration at half of the fitted maximal effect. The following applies: series mostly up to 28.7 µM.
Experiment [7] can be described thus: qHTS for differential inhibitors of proliferation of Plasmodium falciparum line W2 (AID 1883).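 Further: parasites grown with compound for 72 h before lysis and staining.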 Further: potency means the concentration at half of the fitted maximal effect. The following applies: Potency: Plasmodium falciparum W2 proliferation inhibition; series mostly up to 28.7 µM.
Experiment [8] in a line: qHTS for differential inhibitors of proliferation of Plasmodium falciparum line HB3 (AID 1886).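 Further: parasites grown with compound for 72 h before SYBR Green readout.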 Further: potency means the concentration at half of the fitted maximal effect. As to conditions: Potency: Plasmodium falciparum HB3 proliferation inhibition; series mostly up to 28.7 µM.
A short description of experiment [9]: qHTS Assay for Identification of Small Molecule Inducers of Hypoxia Response (AID 2120; active means well fitted curve in the direction sought with a large enough effect in the signal ratio, with a control signal flat, not every such curve was filed as active; the % refers to the signal ratio). As to conditions: hypoxia response reporter cells, beta-lactamase ratio readout; series mostly up to 104 µM. The method, boiled down:
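HRE-beta-lactamase reporter in CellSensor HRE-bla ME-180 cells, 2500 cells/well in Opti-MEM with 0.5% dialyzed FBS; compounds tested as titration series, 17 h at 37 degrees C. CCF4 substrate 2.5 h at room temperature; AC50 from 460/530 nm ratio.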

The nature of experiment [10]: qHTS Assay for Modulators of Human Peripheral Myelin Protein 22 (PMP22) Expression/Activity (AID 1967; active means well fitted curve in the direction sought with a large enough effect in the signal ratio; the % refers to the signal ratio). As to conditions: Cell-based PMP22 reporter, dual-color luciferase ratio, mouse Pmp22 promoter in mouse Schwann cells; series mostly up to 115 µM. An outline of the steps: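 Luminescence ratio of Pmp22 promoter-driven green luciferase to EF-alpha-driven red luciferase, in engineered mouse MSC80 Schwann cells, served as read-out. Compounds were incubated 24h; untreated cells defined 0% Activity; curves were classified by r2, magnitude and activity.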

Results filed as inconclusive are left out. Active and inactive are the calls of the source. Unless noted, the call rests on the fitted dose curve; in most records, active means well fitted curve in the direction sought with a large enough effect; inconclusive means small, poorly fitted or top-dose-only effect, or another doubt; inactive means no such curve, though single readings can be large; an effect the other way counts as inactive or inconclusive.

Consider `NCC1(CC(=O)O)CCCCC1`, for which the Potency entry in [1], in experiment [3], in [4], in experiment [5], in experiment [6] and in experiment [7] was “inactive” in each case. Also, in experiment [8], the Potency result was “inactive”. For the same molecule, in experiment [2], the outcome was inactive.

Regarding `Fc1ccc(C(OCCN2CCN(CCCc3ccccc3)CC2)c2ccc(F)cc2)cc1`, the Potency result in experiment [1] is “inactive”. Also, the Potency in experiment [3] was 3.98 µM (active); in experiment [4], 3.98 µM (active); in experiment [5] it was 7.08 µM (active); in experiment [6] it was 12.6 µM (active); in experiment [7] it was 2.82 µM (active); in experiment [8], 4.47 µM (active).

Turning to `Cc1ncc(CNC(=O)N(CCCl)N=O)c(N)n1`, the Potency result in experiment [1], in [3], in experiment [4], in experiment [5], in experiment [6] and in experiment [7] was “inactive” in each case. The Potency result in experiment [8] was “inactive”. In addition, the molecule was classed as inactive in [2].

In the case of `COc1ccc(Cc2nccc3cc(OC)c(OC)cc23)cc1OC`, the Potency result in experiment [1] and in [3] was “inactive” in each case.

`C=C(C)[C@H]1Cc2c(ccc3c2O[C@@H]2COc4cc(OC)c(OC)cc4[C@@H]2C3=O)O1`: the Potency entry in [1] is “inactive”. In addition, the molecule was classed as inactive in experiment [2]. The Potency was 11.2 µM (active) in experiment [3], 12.6 µM (active) in experiment [4] and 8.91 µM (active) in experiment [7].

As for `Cc1c(OCC(F)(F)F)ccnc1CS(=O)c1nc2ccccc2[nH]1` (configuration not stated), the Potency was 8.91 µM (active) in experiment [3]; 10 µM (active) in experiment [4]; 11.2 µM (active) in experiment [5]; 12.6 µM (active) in [6]; 10 µM (active) in experiment [7]; 11.2 µM (active) in experiment [8].

As for `CC(C)C(=O)Nc1ccc([N+](=O)[O-])c(C(F)(F)F)c1`, the Potency in experiment [7] is 12.6 µM (active); in experiment [8], 14.1 µM (active).

For the molecule `CC[N+](CC)(CC)CC`, the Potency entry in [1] was “inactive”. In addition, the Potency in experiment [5] and in experiment [6] was 11.2 µM (active) throughout.

For `COc1cc2c(c(OC)c1OC)-c1ccc(OC)c(=O)cc1[C@@H](NC(C)=O)CC2`, the result in experiment [2] was inactive. Moreover, the Potency in experiment [3] was 11.2 µM (active); in experiment [5], 10 µM (active); in experiment [7], 11.2 µM (active).

For the molecule `OCCOc1ccccc1`, the result in experiment [9] was inactive.

As for `O=c1c(O)c(-c2ccc(O)c(O)c2)oc2cc(O)cc(O)c12`, the Potency in [1] is 2.51 µM (active); in experiment [3], 3.55 µM (active); in experiment [4], 2.51 µM (active); in experiment [5], 3.55 µM (active); in [6], 7.08 µM (active); in experiment [7], 4.47 µM (active). For the same molecule, the Potency in experiment [8] is 2.82 µM (active).

Take `CN(C)CCC=C1c2ccccc2CCc2ccccc21`: the Potency in experiment [3] was 10 µM (active); in [4], 7.94 µM (active); in [6], 8.91 µM (active); in [7], 3.16 µM (active); in experiment [8] it was 14.1 µM (active).

`CCOP(=S)(OCC)Oc1cc(C)nc(C(C)C)n1`: the outcome in experiment [9] was inactive.

With `COC[C@H]1OC(=O)c2coc3c2[C@@]1(C)C1=C(C3=O)C2CCC(=O)[C@@]2(C)C[C@H]1OC(C)=O` (some centres not stated), the Potency entry in [1] and in experiment [6] was “inactive” in each case. The Potency in experiment [5] was 12.6 µM (active); in [7], 11.2 µM (active).

Turning to `CC(COc1ccccc1)N(CCCl)Cc1ccccc1` (configuration not stated), the Potency in experiment [3] was 7.94 µM (active); in [7], 2.51 µM (active).

As to `CC(CCc1ccccc1)NC(C)C(O)c1ccc(O)cc1` (configuration not stated), the Potency result in experiment [1] and in [6] was “inactive” in each case. The Potency in experiment [3] was 7.94 µM (active); in [4] it was 3.16 µM (active); in experiment [7], 2.51 µM (active).

On to `O=c1[nH]cc(F)c(=O)[nH]1`, for which the Potency was 7.08 µM (active) in [3]; 7.94 µM (active) in experiment [4]; 4.47 µM (active) in [5]; 4.47 µM (active) in experiment [6]; 7.94 µM (active) in [7]; 5.01 µM (active) in experiment [8].

As to `C[C@]12C/C(=C/O)C(=O)C[C@@H]1CC[C@@H]1[C@@H]2CC[C@@]2(C)[C@H]1CC[C@]2(C)O`, the outcome in [9] was inactive.

Turning to `c1ccc2c(c1)Nc1ccccc1S2`, in experiment [9], the result was inactive.

`CNCCC(Oc1ccc(C(F)(F)F)cc1)c1ccccc1` (configuration not stated): the Potency in experiment [6] was 10 µM (active); in experiment [7], 2.24 µM (active).

As to `Cc1nc2n(c(=O)c1CCN1CCC(c3noc4cc(F)ccc34)CC1)CCCC2`, the Potency is 11.2 µM (active) in experiment [3]; 11.2 µM (active) in experiment [4]; 12.6 µM (active) in experiment [5]; 10 µM (active) in experiment [6]; 10 µM (active) in experiment [7].

`Oc1ccccc1-c1ccccc1`: the result in experiment [9] was inactive.

Turning to `O=c1[nH]c2ccccc2n1C1CCN(CCCC(c2ccc(F)cc2)c2ccc(F)cc2)CC1`, in experiment [1], the Potency result is “inactive”. The Potency in experiment [3] was 3.98 µM (active); in [4], 8.91 µM (active); in [5], 3.16 µM (active); in experiment [6] it was 7.08 µM (active); in experiment [7], 2.82 µM (active); in experiment [8] it was 5.62 µM (active).

Consider `CC(=O)[C@H]1CC[C@H]2[C@@H]3CC[C@H]4C[C@H](O)CC[C@]4(C)[C@H]3C(=O)C[C@]12C`, for which the Potency result in experiment [1], in experiment [3], in [4], in experiment [5], in experiment [6] and in experiment [8] was “inactive” in each case. The result in experiment [10] was inactive.

As to `CN1C[C@H](CNC(=O)OCc2ccccc2)C[C@@H]2c3cccc4c3c(cn4C)C[C@H]21`, in experiment [1], the Potency entry is “inactive”. The Potency in [3] was 5.01 µM (active); in experiment [4], 7.08 µM (active); in experiment [5], 2.51 µM (active); in experiment [6], 11.2 µM (active); in experiment [7], 3.98 µM (active); in experiment [8], 11.2 µM (active).

As to `OCCN1CCN(CCCN2c3ccccc3Sc3ccc(C(F)(F)F)cc32)CC1`, the Potency in [3] is 2.82 µM (active); in experiment [4] it was 2.51 µM (active); in experiment [5], 2.51 µM (active); in [6], 10 µM (active); in experiment [7], 1.41 µM (active); in experiment [8] it was 4.47 µM (active).

On to `O=C1NCN(c2ccccc2)C12CCN(CC1COc3ccccc3O1)CC2` (configuration not stated), for which, in experiment [1], the Potency entry is “inactive”. Besides, the results for the Potency in experiment [3] and in experiment [7] were 8.91 µM (active) and 10 µM (active), respectively. In experiment [10], the result was inactive.
